This note sets out measurements from PubChem BioAssay AID2717 (Broad Institute, 2010).

Out of some 300,000 compounds screened, about 3,200 (1.1%) were called active. Only a selection was taken, and actives are over-represented in it overall. Values without a mark were called inactive. No stated cut-off is given here; in the data, active means inhibition above about 75%; inconclusive means no clear call, values can overlap the other calls; inactive means below that; tested in HMLE shEcad cells.

By inhibition is commonly meant the drop in the measured response relative to a control, in per cent.

This test is described as follows: cancer stem cell viability inhibitors, primary screen, luminescence (AID 2717). The settings on record: cancer stem cell-like cells viability, at 7.5 µM, active compounds read high.
On to `COc1cc(OC)nc(S(C)(=O)=O)n1`, for which the inhibition was 2.64%.
`COc1cc2c(-c3ccc4c(c3)OCO4)c(-c3ccsc3)oc(=O)c2cc1OC`: the inhibition is 8.35%.
In the case of `COc1cc(S(=O)(=O)N2CCN(C(=O)C3CC3)CC2)ccc1NC(C)=O` it was 1.76%; in that of `Cc1c(CC(=O)NCCCCCC(=O)O)c(=O)oc2cc3occ(-c4ccccc4)c3cc12`, -4.15%.
As for `Nn1c(SCC(=O)Nc2ccc3c(c2)CCC3)nnc1C1CC1`, the inhibition was -6.39%.
For `Cn1nnnc1SCC(=O)Nc1cccc(S(=O)(=O)N2CCCCC2)c1` the value was 1.58%; for `Nc1nonc1-n1nnc(C(=O)N/N=C/c2cc(Br)ccc2O)c1CSC1=NCCS1`, 108% (active); for `CCN(c1ccccc1)S(=O)(=O)c1ccc(C(=O)Nc2ccccc2OC)cc1`, 16.8%.
For `O=C(OCC(=O)N1CCN(C(=O)c2ccco2)CC1)c1c(Cl)cccc1Cl` the value was -3.78%.
For `CCOC(=O)N1CCN(C(=O)COCc2cc(-c3ccc4c(c3)OCO4)on2)CC1` the value was -12.8%.
As to `COc1ccccc1N1CCN(C(=O)CSc2nnc(-c3ccoc3C)o2)CC1`, the inhibition is -0.373%.
With `O=C1C=C(c2ccnc3cc(Cl)ccc23)C[C@@H](c2ccc3c(c2)OCO3)C1`, the inhibition was 6.37%.
In the case of `Cc1cc(N2CCCC2)ccc1NC(=O)COc1ccc(Cl)cc1` it was -10.1%.
For `Clc1ccc(CN2CCN(/N=C/c3cccnc3)CC2)cc1` the value was 3.75%; for `O=c1cc(N2CCCCC2)c(-c2ccccc2)nn1Cc1cccc(F)c1`, 76.4% (active); for `COc1cccc(CNC(=O)CCCC(=O)Nc2cccc([N+](=O)[O-])c2)c1`, -9.18%.
For `Cc1ccnc(SCC(=O)Nc2cccc(S(=O)(=O)N3CCOCC3)c2)n1` the value was -13%; for `COc1ccc2c(c1)c1ncn(Cc3ccccn3)c(=O)c1n2C`, -14.9%.
As for `CCc1cc(C(=O)Nc2nnc(C3CC3)s2)sc1C`, the inhibition is -10.9%.
In the case of `Cc1ccc(CSc2nc(-c3ccccc3)c(C#N)c(=O)[nH]2)cc1` it was 27.6%.
In the case of `N#Cc1nc(-c2cccc3ccccc23)oc1N` it was 8.01%; in that of `Cc1ccc(N2C(=O)N3[C@@H]4c5ccccc5OC[C@@H]4[C@@H](c4ccccc4)[C@@]3(C)C2=O)cc1`, -10%.
For `COc1ccc(C2=NN(c3nc4ccccc4s3)C(=O)C2)cc1` the value was 81.2% (active); for `Cc1c(C(=O)Nc2cccc(S(=O)(=O)N3CCOCC3)c2)oc2ccccc12`, -11%; for `COc1cccc(/C=C2\C=C(c3ccc(C)cc3)OC2=O)c1OC(C)=O`, -0.631%.
As to `Cc1ccccc1-c1cc(C(=O)NCc2cccs2)n(CC2CC(c3cccnc3)=NO2)n1` (stereo not drawn), the inhibition is 10.1%.
For the molecule `COc1ccc(/C=C/C(=O)Nc2ccc(C34CC5CC(CC(O)(C5)C3)C4)cc2)cc1OC`, the inhibition is 91% (active).
For `COc1ccc(Cl)cc1NC(=O)COC(=O)c1ccc(Br)o1` the value was 0.173%; for `C=CCC[C@@H](Cc1ccc(F)cc1)C(=O)OC[C@@H](C)NC(=O)[C@H](CC=C)CC(=O)N(CCO)Cc1ccccc1`, -1.95%; for `O=C(CSc1nnc(-c2ccncc2)o1)Nc1cccc(Cl)c1`, 7.36%.
In the case of `CN(C(=O)COC(=O)Cc1ccccc1[N+](=O)[O-])C1CCS(=O)(=O)C1` (stereo not drawn) it was -16.1%.
In the case of `COc1ccccc1CNC(=O)COC(=O)c1cccs1` it was 18.5%; in that of `CC1(C)C=C2[C@H]3CC[C@@H]4[C@@]5(C)CCC(=O)C(C)(C)[C@@H]5CC[C@@]4(C)[C@]3(C)CC[C@@]2(C(=O)O)CC1`, 107% (active).
`Cc1sc2ncnc(N3CCC(C(=O)Nc4ccc(F)cc4Cl)CC3)c2c1C`: the inhibition was 4.03%.
As for `COc1ccc(S(=O)(=O)N2CCOCC2)cc1NC(=O)CSc1nnc(NC2CC2)s1`, the inhibition is -7.56%.
`COC(=O)c1c(NC(=O)COc2ccc(Cl)cc2Cl)sc2c1CC(C)(C)NC2(C)C`: the inhibition was 103% (active).
For `COc1cc(OC)cc(-c2c(-c3cccs3)c3cc(-c4ccc(OC)cc4F)ccc3n2C)c1` the value was -6.57%.
For the molecule `CC(=O)Nc1ccc(C(=O)NNC(=O)CCCCC(=O)NNC(=O)c2ccc(NC(C)=O)cc2)cc1`, the inhibition is 0.726%.
On to `O=C(CC1SC(N2CCOCC2)=NC1=O)Nc1ccccc1F` (stereo not drawn), for which the inhibition was -28.9%.
In the case of `Cc1ccc(C(=O)OCC(=O)NCc2cc(C)c(O)c(C)c2)cc1S(=O)(=O)N1CCCCC1` it was -3.22%.
In the case of `COc1cccc(CNc2nc3nc4c(c(=O)n3[nH]2)CCC4)c1` it was -11.3%; in that of `Cc1ccc(NNC(=O)c2cccs2)cc1Cl`, 90.5% (active).
For `CC(C)CC1(C)NC(=O)N(CC(=O)Nc2ccc3c(c2)OCCO3)C1=O` (stereo not drawn) the value was -19%.
As to `O=C(NCc1ccc2c(c1)OCO2)c1cc([N+](=O)[O-])ccc1N1CCOCC1`, the inhibition was 46.4%.
In the case of `c1ccc(-c2ccccc2OCCN2CCCCC2)cc1` it was 0.336%; in that of `Cc1ccc(-c2csc(-c3c[nH]c4ccccc34)n2)cc1`, 0.177%; in that of `O=C1OC[C@@H]2CCCN2C(=O)[C@H](CC(=O)N(CCO)Cc2ccccc2)C/C=C\CC[C@@H]1Cc1ccc(F)cc1`, -11.9%.
For `NC(=O)CC(NC(=O)Cc1ccc(Br)cc1)c1ccc(NC2CC3CCC2C3)c([N+](=O)[O-])c1` (stereo not drawn) the value was 85% (active); for `COc1ccccc1N(CCOc1ccccc1)S(=O)(=O)c1ccccc1`, 7.81%.
In the case of `Cn1cncc1C#Cc1c(-c2ccsc2)sc2ccccc12`, the inhibition was 107% (active).
For `CCc1nc2sc(C(=O)O)c(N)c2c2c1CCCC2` the value was 5.22%; for `O=C(CCNC(=O)c1ccccc1Cl)NN=Cc1ccco1`, -8.03%.
For `CCC(CC)C(=O)N1CCN(c2cccc(C)c2C)CC1` the value was -11.5%; for `Cc1ccc(-c2nc(C#N)c(NCCCn3ccnc3)o2)cc1`, -10.2%; for `COc1ccc(N(CCC(=O)NCCc2ccccc2)S(=O)(=O)c2ccc(C)cc2C)cc1`, 0.378%.
Turning to `CC(=O)c1sc(NC(=O)CCN2C(=O)C3CC=CCC3C2=O)nc1-c1ccccc1` (stereo not drawn), the inhibition is -4.39%.
In the case of `COc1ccc(-c2nc3cnccn3c2NC2CCCCC2)cc1-c1cccc(Cl)c1` it was 105% (active); in that of `COc1cc(OC)cc(C(=O)NNC(=O)Cc2cccs2)c1`, -7.32%; in that of `Cc1cc(C)c(NC(=O)C[N+](C)(C)CC(O)COc2cccc3ccccc23)c(C)c1` (stereo not drawn), -3.82%.
As to `Cc1noc(C)c1NC(=O)Nc1ccc2c(c1)C(=O)N([C@H](C)CO)C[C@H](C)[C@@H](CN(C)S(=O)(=O)c1cn(C)cn1)O2`, the inhibition was -15.6%.
On to `Cc1cc(C)cc(NS(=O)(=O)c2ccc(F)cc2)c1`, for which the inhibition is -6.47%.
For `CN1C(=O)[C@H]2[C@@H](/C=C/c3ccccc3)N3C(=O)CN(Cc4ccc(-c5ccccc5)cc4)C(=O)[C@@]3(C)[C@H]2C1=O` the value was -4%.
As for `O=C1C=C(c2ccc(Cl)cc2)C(=O)N1Nc1ccccc1`, the inhibition was 107% (active).
For `CC(CNC(=O)Cn1cnc2c(OCc3ccccc3)ncnc21)c1ccccc1` (stereo not drawn) the value was -8.55%; for `CCC1(C)NC(=O)N(CC(=O)N2CCN(c3cccc(Cl)c3)CC2)C1=O` (stereo not drawn), 3.29%; for `O=C(Nc1cccc(S(=O)(=O)N2CCCCC2)c1)c1cncc(Br)c1`, -3.28%.
Consider `N#Cc1nc(-c2ccc(OCc3ccccc3)cc2)oc1NCCCN1CCOCC1`, for which the inhibition was 86.3% (active).
In the case of `Cc1[nH]n(-c2ccccc2)c(=O)c1/C=N/NC(=O)c1ccoc1C` it was 35.2%.
`Cc1cccc(NC(=O)c2nc(S(=O)(=O)Cc3ccccc3)ncc2Cl)c1`: the inhibition is 109% (active).
In the case of `COC(=O)Cc1[nH]n(-c2nc3ccccc3s2)c(=O)c1C(C)=Nc1ccc(OC)cc1` it was 32.2%; in that of `COc1ccc2c(CC(=O)NNC(=O)c3ccccc3F)coc2c1`, -7.08%; in that of `COC(=O)c1ccc(/C=C/c2c(-c3ccc(OC)cc3)sc3ccccc23)cc1`, 120% (active).
For `CC(NS(=O)(=O)c1ccc(Br)cc1)C(=O)NCC1CCCO1` (stereo not drawn) the value was -4.45%; for `C[C@@H](CN1CCC[C@H]1CN1C(N)=NC[C@@H]1Cc1ccccc1)N1C[C@@H](Cc2ccccc2)N(CCCC2CCCC2)C1=N`, 1.15%; for `COc1ccccc1CNC(=O)c1ccc(Cl)c(S(=O)(=O)N2CCCC2)c1`, -0.0556%.
For `CCOC(=O)c1c(-c2ccccc2)oc2cc(Br)c(O)c(C=O)c12` the value was 100% (active); for `O=C(/C=C/c1ccc2c(c1)OCCO2)c1ccc(O)cc1`, 19.1%; for `O=C(COC(=O)c1cc(S(=O)(=O)N2CCOCC2)ccc1F)NC1CC1`, -6.89%.
Take `O=C(COc1ccc(Br)cc1F)NCC1(N2CCCCC2)CCCCC1`: the inhibition is 1.3%.
In the case of `COc1cccc(-c2cc3nc4c(c(N5CCC6(CC5)OCCO6)n3n2)CCCC4)c1` it was 90.5% (active); in that of `CC(=O)c1c(OCC(=O)N(C)C2CCCCC2)ccc2c(C)cc(=O)oc12`, -10.2%.
For `O=C1NC(=Nc2ccc(Cl)cc2)SC1Cc1cccc(Cl)c1Cl` (stereo not drawn) the value was 76.5% (active).
For `Cc1cc(C)cc(OCC(=O)Nc2ccc(N3CCOCC3)cc2N2CCOCC2)c1` the value was 6.1%.
